According to the supplement of paper PMC12669032:

Key:
Assay in all cases: growth AUC relative to DMSO control (median of replicates) (fraction); higher = more growth (less inhibition), active = hit call of the paper
Conditions in all cases: 20 µM; 24 h;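 active = AUC reduced over 20% with Padj below 0.05 in at least 2 of 3 replicates; inactive = otherwise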
[1] = test system: Akkermansia muciniphila
Summary of the method: (§1)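 Three biological replicates, each grown on a separate day, were combined as a median for every value. In each, a gut bacterial monoculture in mGAM started at OD600 0.05 and grew anaerobically at 37 °C with 20 µM compound (1% DMSO), with OD600 read hourly over 24 h. Area under the growth curve was normalised against the plate median of solvent-only wells, or against row and column medians on the industrial chemical plate, after the minimum OD was set to 0.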

[2] = test system: Bacteroides caccae
Summary of the method: as §1

[3] = test system: Bacteroides clarus
Summary of the method: as §1

[4] = test system: Bacteroides dorei
Summary of the method: as §1

[5] = test system: Bacteroides stercoris
Summary of the method: as §1

[6] = test system: Bacteroides thetaiotaomicron
Summary of the method: as §1

[7] = test system: Bacteroides uniformis
Summary of the method: as §1

[8] = test system: Bifidobacterium longum subsp. longum
Summary of the method: as §1

[9] = test system: Clostridium difficile
Summary of the method: as §1

[10] = test system: Collinsella aerofaciens
Summary of the method: as §1

[11] = test system: Coprococcus comes
Summary of the method: as §1

[12] = test system: Escherichia coli ED1a
Summary of the method: as §1

[13] = test system: Escherichia coli IAI1
Summary of the method: as §1

[14] = test system: Eubacterium rectale
Summary of the method: as §1

[15] = test system: Fusobacterium nucleatum subsp. animalis
Summary of the method: as §1

[16] = test system: Lactobacillus gasseri
Summary of the method: as §1

[17] = test system: Lactobacillus paracasei
Summary of the method: as §1

[18] = test system: Odoribacter splanchnicus
Summary of the method: as §1

[19] = test system: Parabacteroides distasonis
Summary of the method: as §1

[20] = test system: Parabacteroides merdae
Summary of the method: as §1

Measured: growth AUC

COC(=O)COc1ccc(Cl)cc1C
inactive: [1] 0.917 | [2] 1.04 | [3] 0.986 | [4] 1.01 | [5] 1.03 | [6] 1.01 | [7] 1.01 | [8] 0.805 | [9] 0.989 | [10] 1.01 | [11] 1.04 | [12] 0.969 | [13] 1.01 | [14] 0.979 | [15] 1.03 | [16] 1.01 | [17] 1.03 | [18] 1.01 | [19] 1.01 | [20] 1.03

CSc1nnc(C(C)(C)C)c(=O)n1/N=C/C(C)C
inactive: [1] 0.944 | [2] 0.905 | [3] 1.04 | [4] 1.02 | [5] 1.35 | [6] 1.02 | [7] 0.988 | [8] 1.08 | [9] 1.01 | [10] 1.02 | [11] 1.02 | [12] 1.04 | [13] 0.979 | [14] 1.1 | [15] 1.08 | [16] 1.08 | [17] 1.03 | [18] 0.96 | [19] 1.03 | [20] 1.02

CCOCCc1ccc(OCCNc2ncnc(CC)c2Cl)c(C)c1C
inactive: [1] 0.937 | [2] 0.929 | [3] 0.883 | [4] 0.942 | [5] 0.975 | [6] 0.915 | [7] 0.887 | [8] 0.923 | [9] 0.998 | [10] 0.94 | [11] 0.978 | [12] 0.999 | [13] 0.961 | [14] 0.846 | [15] 1.07 | [16] 0.883 | [17] 0.929 | [18] 1.01 | [19] 0.903 | [20] 0.92

CNC(=O)/C(=N/OC)c1ccccc1CO/N=C(C)/C(=N/OC)C(/C)=N/OC
inactive: [1] 0.957 | [2] 0.983 | [3] 0.98 | [4] 1 | [5] 0.991 | [6] 0.976 | [7] 0.976 | [8] 0.989 | [9] 0.979 | [10] 1.03 | [11] 1.01 | [12] 1.01 | [13] 1.05 | [14] 0.928 | [15] 0.91 | [16] 1.16 | [17] 0.998 | [18] 0.989 | [19] 0.997 | [20] 0.976

CNC(=O)Nc1nc2ccccc2s1
inactive: [1] 0.957 | [2] 0.953 | [3] 0.999 | [4] 0.959 | [5] 1.1 | [6] 1.01 | [7] 0.966 | [8] 0.955 | [9] 0.969 | [10] 0.942 | [11] 1.01 | [12] 0.999 | [13] 0.984 | [14] 1.03 | [15] 1 | [16] 0.944 | [17] 0.953 | [18] 1.05 | [19] 0.984 | [20] 1.03

CCCCC(CC)COC(=O)COc1ccc(Cl)cc1C (stereo not given)
inactive: [1] 1.15 | [2] 0.995 | [3] 0.997 | [4] 0.977 | [5] 0.983 | [6] 0.987 | [7] 0.943 | [8] 0.986 | [9] 0.979 | [10] 0.907 | [11] 1.03 | [12] 0.981 | [13] 1.01 | [14] 1.05 | [15] 0.989 | [16] 0.828 | [17] 0.962 | [18] 0.934 | [19] 0.923 | [20] 0.937

CCc1nc2ncnn2c(N)c1CCCC(=O)O.Cl
inactive: [1] 1.12 | [2] 0.907 | [3] 1.03 | [4] 1 | [5] 1.14 | [6] 0.985 | [7] 1.02 | [8] 1.01 | [9] 1.04 | [10] 1 | [11] 1.02 | [12] 1.02 | [13] 1.05 | [14] 1.07 | [15] 1.13 | [16] 0.975 | [17] 1.1 | [18] 0.952 | [19] 0.991 | [20] 0.997

Cc1[nH]oc(=O)c1N=Nc1ccccc1Cl
inactive: [1] 0.935 | [2] 0.996 | [3] 0.95 | [4] 0.951 | [5] 0.828 | [6] 1.01 | [7] 1.02 | [8] 1.04 | [9] 0.964 | [10] 0.961 | [11] 1.01 | [12] 0.989 | [13] 0.962 | [14] 1.03 | [15] 0.839 | [16] 0.931 | [17] 0.955 | [18] 1.06 | [19] 0.987 | [20] 0.949

O=[N+](Nc1ccccc1)c1ccccc1
inactive: [1] 0.945 | [2] 0.972 | [3] 0.966 | [4] 0.997 | [5] 1.08 | [6] 0.991 | [7] 0.988 | [8] 0.934 | [9] 1 | [10] 0.965 | [11] 0.959 | [12] 0.993 | [13] 0.955 | [14] 0.921 | [15] 0.978 | [16] 0.973 | [17] 1.04 | [18] 0.973 | [19] 0.976 | [20] 0.986

O=C(O)Cc1c(Cl)ccc(Cl)c1Cl
inactive: [1] 0.95 | [2] 1 | [3] 0.99 | [4] 1.02 | [5] 0.951 | [6] 1 | [7] 0.993 | [8] 1.04 | [9] 1 | [10] 1 | [11] 0.959 | [12] 0.947 | [13] 0.999 | [14] 0.96 | [15] 0.928 | [16] 1.06 | [17] 1.03 | [18] 0.946 | [19] 1.05 | [20] 1.01

Oc1cccc2ccccc12
inactive: [1] 1 | [2] 1.04 | [3] 1 | [4] 0.987 | [5] 0.943 | [6] 0.993 | [7] 0.976 | [8] 0.999 | [9] 0.98 | [10] 0.959 | [11] 0.96 | [12] 0.994 | [13] 0.982 | [14] 0.957 | [15] 0.988 | [16] 0.976 | [17] 1.02 | [18] 0.975 | [19] 0.983 | [20] 0.997

COC1CCC2(CC1)NC(=O)C(O)(c1cc(C)ccc1C)C2=O (stereo not given)
inactive: [1] 1 | [2] 0.984 | [3] 1.02 | [4] 1.03 | [5] 1.15 | [6] 1.01 | [7] 1.02 | [8] 1.05 | [9] 1.02 | [10] 0.981 | [11] 1.03 | [12] 1.01 | [13] 1.02 | [14] 1.1 | [15] 1.16 | [16] 1.02 | [17] 1.06 | [18] 1.06 | [19] 1.02 | [20] 1.06

S=C([S-])NCCNC(=S)[S-].[Mn+2]
inactive: [1] 0.999 | [2] 1.01 | [3] 1.13 | [4] 0.979 | [5] 1.1 | [6] 1.03 | [7] 0.991 | [8] 0.996 | [9] 0.977 | [10] 1 | [11] 0.998 | [12] 1.03 | [13] 1.03 | [14] 1.02 | [15] 1.04 | [16] 0.994 | [17] 1.16 | [18] 1.06 | [19] 1.02 | [20] 1.03

c1ccc2[nH]c(-c3cscn3)nc2c1
inactive: [1] 0.73 | [2] 0.997 | [3] 1.01 | [4] 0.973 | [5] 0.947 | [6] 0.974 | [7] 1.02 | [8] 0.976 | [9] 0.985 | [10] 0.985 | [11] 0.96 | [12] 1.01 | [13] 0.989 | [14] 0.878 | [15] 0.97 | [16] 1 | [17] 0.991 | [18] 0.962 | [19] 0.974 | [20] 0.972

Cc1c(C(=O)c2c[nH]n(C)c2=O)ccc(S(C)(=O)=O)c1C1=NOCC1
inactive: [1] 0.937 | [2] 1.03 | [3] 0.983 | [4] 0.989 | [5] 0.895 | [6] 1 | [7] 1.01 | [8] 1.13 | [9] 1 | [10] 0.976 | [11] 1.02 | [12] 0.984 | [13] 0.981 | [14] 0.99 | [15] 0.972 | [16] 0.999 | [17] 0.954 | [18] 1.04 | [19] 1.04 | [20] 1

CC(C)NS(=O)(=O)NC(=O)c1cc(NC(N)=O)c(F)cc1Cl
inactive: [1] 1.06 | [2] 1 | [3] 0.988 | [4] 0.959 | [5] 0.991 | [6] 0.808 | [7] 1.02 | [8] 1.02 | [9] 1.06 | [10] 0.981 | [11] 0.928 | [12] 1.01 | [13] 0.971 | [14] 1.01 | [15] 1 | [16] 0.907 | [17] 1.1 | [18] 0.976 | [19] 1.02 | [20] 0.98

CCCN(CCC)C(=O)SCC
inactive: [1] 0.884 | [2] 1.02 | [3] 0.97 | [4] 1.01 | [5] 0.942 | [6] 0.998 | [7] 0.959 | [8] 0.97 | [9] 1.03 | [10] 0.992 | [11] 0.969 | [12] 0.967 | [13] 1.01 | [14] 0.944 | [15] 0.893 | [16] 1.03 | [17] 1.02 | [18] 1 | [19] 1.03 | [20] 0.984
